What all share (experiment): NCI-60 one-dose screen, 48 h (100 = growth as untreated, 0 = no growth, -100 = all killed)
Conditions in all cases: 10 µM unless noted

In assay [1] the test system is NCI-H23 lung.
The test system of assay [2] is NCI-H226 lung.
In assay [3] the test system is NCI-H322M lung.
The subject of assay [4] is HOP-62 NSCLC.
Assay [5] has as its system NCI-H460 lung.
In assay [6] the test system is HOP-92 NSCLC.
Assay [7] concerns NCI-H522 lung.
Assay [8] has as its system A549/ATCC NSCLC.
Assay [9] relates to 786-0 renal.
Assay [10] concerns DU-145 prostate.
In assay [11] the test system is K-562 leukemia.
In assay [12] the test system is MALME-3M melanoma.
Assay [13] concerns MDA-MB-231 breast.
For assay [14], the system named is RXF 393 renal.
Assay [15] concerns SF-268 CNS.
In assay [16] the test system is SF-295 CNS.
Assay [17] has as its system SF-539 CNS.
The subject of assay [18] is UACC-257 melanoma.
For assay [19], the system named is M14 melanoma.

Molecules are shown by their SMILES. This is part of a sample that, as a whole, favours compounds with a hit. Of some 83,000 tested, about 20% had one in any assay.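 Each cell line was grown in a 96-well plate and treated with one concentration of compound for 48 hours. Values below 10 were considered active.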 A number with no mark means an inactive call. The source made the active and inactive calls.

In PubChem BioAssay (NCI) one finds growth data, which are given here for 10 molecules.

Consider `N#Cc1c(N)n2c(nc1=Nc1ccc(Cl)cc1)sc1cc(Cl)ccc12`, for which the growth in assay [1] was 66.6%; in [2] it was 36.7%; in assay [3] it was 91%; in assay [4] it was 96.9%; in assay [5], 95.1%; in [6], 76.6%. Also, the growth in [7] was 93%; in assay [8], 75.4%; in [9], 51.4%; in assay [10] it was 97.7%; in [11], 92.1%; in [12], 85.4%. In addition, the growth in assay [13] was 67.1%; in assay [14], 65.1%; in assay [15] it was 56.4%; in [16], -2.32% (active); in assay [17] it was 103%; in assay [18] it was 54.4%. Further, the growth in assay [19] was 62.2%.

Consider `Clc1ccc2c(NCCCN3CCN(c4nc(-n5ccnc5)nc5ccccc45)CC3)ccnc2c1`, for which the growth in assay [1] was 104%; in assay [2] it was 113%; in assay [3] it was 87.1%; in [4], 84.7%; in [5] it was 89.3%; in assay [6], 58.7%. The growth in [7] is 75.7%; in assay [8], 96.9%; in assay [9], 78.8%; in assay [10], 93.3%; in [11], -48.8% (active); in [12] it was -83.2% (active). The growth is 8.95% (active) in [13]; 37.1% in assay [14]; 80% in assay [15]; 61.2% in assay [16]; -83.7% (active) in assay [17]; 87.1% in assay [18]. Further, the growth in assay [19] was -24% (active).

Turning to `C=C(C)[C@@H]1CC[C@]2(CN)CC[C@]3(C)[C@H](CC[C@@H]4[C@@]5(C)CCC(N)[C@@](C)(CO)[C@@H]5CC[C@]43C)[C@@H]12` (stereo not given in full), the growth in [1] is 53%; in assay [2], 89.6%; in assay [3], 34.4%; in assay [4], -89.2% (active); in assay [5], -75.7% (active); in assay [6], 51.7%. Moreover, the growth in assay [7] was -77.5% (active); in [8], -82.3% (active); in assay [9] it was -92.9% (active); in assay [10] it was -38.1% (active); in assay [11] it was -69.8% (active); in [12], -85.9% (active). The growth in assay [13] was -80.9% (active); in assay [14], 58.4%; in assay [15] it was -79.5% (active); in assay [16], 87.8%; in assay [17], -72.6% (active); in assay [18] it was -88.7% (active). Besides, in assay [19], the growth is -81.8% (active).

For `CCNCCNc1cc(-c2ccc(C(=O)OC)cc2)c(C#N)c2nc3ccccc3n12`, the growth in assay [1] was 66.6%; in assay [2], 87.8%; in [3], 43.7%; in assay [4], 68.4%; in assay [5], 4.26% (active); in assay [6], 71%. The growth is 32.3% in assay [7]; 11.9% in assay [8]; 44.2% in assay [9]; 38.1% in [10]; 2.65% (active) in assay [11]; 88.5% in assay [12]. Further, the growth in assay [13] was 0.164% (active); in assay [14], 16%; in [15] it was 30.8%; in assay [16], -62.1% (active); in assay [17] it was -80.1% (active); in [18], 53.1%. Also, in [19], the growth was 31.5%.

Turning to `CCCCNCC(=O)Nc1ccc(C(=O)OCC)cc1`, the growth in assay [1] is 105%; in assay [2] it was 89.8%; in [3], 105%; in [4], 98.7%; in [5], 106%; in assay [6], 79.6%. Further, the growth is 69.1% in [7]; 95.3% in assay [8]; 99.6% in assay [9]; 114% in [10]; 92.4% in assay [11]; 106% in [12]. In addition, the growth was 103% in [13]; 110% in [14]; 104% in [15]; 99.4% in [16]; 105% in assay [17]; 103% in assay [18]. Moreover, the growth in assay [19] is 97.3%.

For `COc1ccccc1NC(=O)Nc1ccc(-c2nc3ccccc3o2)cc1`, the growth in [1] is 99.4%; in [2] it was 99%; in assay [3] it was 88.7%; in assay [4] it was 95.8%; in assay [5], 101%; in assay [6], 111%. In addition, the growth in [7] is 112%; in [8], 82.2%; in [9], 89.2%; in [10], 101%; in [11] it was 83.4%; in assay [12], 95.3%. Moreover, the growth is 98.5% in assay [13]; 108% in assay [14]; 104% in assay [15]; 96.8% in assay [16]; 96.7% in assay [17]; 101% in assay [18]. In addition, the growth in [19] is 102%.

For the molecule `CN(C)CN1CCN(c2ccc3nc(-c4ccc5nc(-c6ccc(C(F)(F)F)cc6)[nH]c5c4)[nH]c3c2)CC1`, the growth was 55.6% in assay [1]; 64.2% in assay [2]; 87.1% in [3]; 57.6% in [4]; 10.6% in assay [5]; 75.8% in assay [6]. Also, the growth in assay [7] is 42.1%; in [8], 83.8%; in assay [9] it was 78.5%; in assay [10], 45%; in assay [11] it was 11.6%; in [12] it was -4.2% (active). Besides, the growth is 63.1% in assay [13]; 50.3% in assay [14]; 67.8% in assay [15]; 60.7% in assay [16]; 65.8% in [17]; 40.7% in assay [18]. Besides, in [19], the growth is 32.2%.

Take `COc1cc2c(cc1OC)-c1ccc3cc4c(cc3c1N(CCCN(C)C)C2)OCO4`: the growth was 48.7% in assay [1]; 57.6% in assay [2]; 51.3% in assay [3]; 38% in [4]; 14.6% in [5]; 9.04% (active) in [6]. Also, the growth was 19.5% in assay [7]; 20.2% in assay [8]; 35% in assay [9]; 38.9% in assay [10]; 20.6% in assay [11]; 58.2% in assay [12]. Further, the growth in assay [13] was 36.3%; in assay [14], 35.1%; in assay [15] it was 34%; in assay [16], 42.7%; in assay [17] it was 40.2%; in assay [18] it was 34.6%. The growth in [19] is 33.2%.

Regarding `NC(=S)c1csc(CCNC(=O)c2ccccc2)n1`, the growth in assay [1] was 100%; in assay [2], 116%; in assay [3], 108%; in assay [4], 109%; in assay [5], 109%; in assay [6], 97.3%. The growth in [7] is 106%; in assay [8] it was 90.1%; in [9] it was 98.2%; in assay [10], 129%; in assay [11], 110%; in assay [12], 125%. The growth in [13] was 107%; in [14], 128%; in assay [15], 111%; in [16], 96.9%; in assay [17] it was 114%; in assay [18], 94.2%. For the same molecule, the growth in [19] was 110%.

As for `CC(C)(C)OC(=O)N1Cc2cc3ccccc3nc2C1CO` (stereo not given), the growth was 85.9% in assay [1]; 92.1% in assay [2]; 104% in [3]; 102% in assay [4]; 107% in [5]; 96.7% in [6]. The growth in assay [7] was 110%; in [8] it was 95.6%; in assay [9], 95.8%; in assay [10], 98.6%; in [11] it was 133%; in assay [12], 120%. The growth was 96.6% in assay [13]; 66.5% in [14]; 102% in assay [15]; 92.8% in assay [16]; 95.7% in assay [17]; 19.1% in assay [18]. For the same molecule, in assay [19], the growth is 98.7%.
